The text below walks through data of PubChem BioAssay (Tox21).

A short description of test [1]: qHTS assay to identify small molecule antagonists of the thyroid receptor (TR) signaling pathway - cell viability counter screen (AID 743064). Also: nearly all actives have a fitted effect of over 50% in size. Also: potency is read from the fitted curve at half-maximal effect. The method in brief: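 GH3.TRE-Luc cells, 4 h pre-plating; cpd + T3 1 nM final; 37 °C 23.5 h; CellTiter-Fluor 30 min; fluorescence read.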
(In general: Quantitative high-throughput screening tests each substance at several concentrations.)

Test [2] in a line: qHTS assay to identify small molecule antagonists of the thyroid receptor (TR) signaling pathway (AID 743065). Also: nearly all actives have a fitted effect of over 55% in size. Also: potency is read from the fitted curve at half-maximal effect. The method in brief:
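Antagonism measured as loss of luciferase signal in GH3 cells stably carrying a TRE-luciferase reporter, co-treated with compound and T3 (1 nM final) for 23.5 h at 37 C. Viability was read in the same well by CellTiter-Fluor.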

Test [3] relates to thyroid hormone receptor (rat, GH3 cells). The experiment in a line: qHTS assay to identify small molecule agonists of the thyroid receptor (TR) signaling pathway (AID 743066; calls by dose curve).
Test [4] concerns the target Estrogen receptor (Homo sapiens) (UniProt P03372). The experiment in a line: qHTS assay to identify small molecule antagonists of the estrogen receptor alpha (ER-alpha) signaling pathway (AID 743069; active = well fitted curve in the direction sought with a large enough effect in the signal ratio in the repeat runs, not every such curve was filed as active; inconclusive = weak or mixed curves, or effect the other way; inactive = no such curve, though single readings can be large or run the other way; the % refers to the signal ratio; also: potency is read from the fitted curve at half-maximal effect). The method in brief:
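ER-alpha-UAS-bla GripTite HEK293 line; 2% charcoal-stripped FBS overnight; plated, 4 hr 37C/5% CO2; cpd in DMSO + 17beta-estradiol, 18 hr 37C; LiveBLAzer B/G FRET substrate 2 hr RT; fluorescence intensity.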

Test [5] is described as follows: qHTS assay to identify small molecule antagonists of the estrogen receptor alpha (ER-alpha) signaling pathway - cell viability counter screen (AID 743074; calls by dose curve;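 also: HEK293 cells carrying ER-alpha-UAS-bla reporter stimulated with 17beta-estradiol; nearly all actives have a fitted effect of over 45% in size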; also: potency is read from the fitted curve at half-maximal effect).
In test [6] the target is Estrogen receptor (Homo sapiens) (UniProt P03372). The experiment in a line: qHTS assay to identify small molecule agonists of the estrogen receptor alpha (ER-alpha) signaling pathway (AID 743075; calls by dose curve;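 also: HEK293 GripTite cells with ER-alpha and UAS-driven beta-lactamase reporter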; also: potency is read from the fitted curve at half-maximal effect).
Chain of Estrogen receptor (Homo sapiens) (P03372 whole entry, looked up): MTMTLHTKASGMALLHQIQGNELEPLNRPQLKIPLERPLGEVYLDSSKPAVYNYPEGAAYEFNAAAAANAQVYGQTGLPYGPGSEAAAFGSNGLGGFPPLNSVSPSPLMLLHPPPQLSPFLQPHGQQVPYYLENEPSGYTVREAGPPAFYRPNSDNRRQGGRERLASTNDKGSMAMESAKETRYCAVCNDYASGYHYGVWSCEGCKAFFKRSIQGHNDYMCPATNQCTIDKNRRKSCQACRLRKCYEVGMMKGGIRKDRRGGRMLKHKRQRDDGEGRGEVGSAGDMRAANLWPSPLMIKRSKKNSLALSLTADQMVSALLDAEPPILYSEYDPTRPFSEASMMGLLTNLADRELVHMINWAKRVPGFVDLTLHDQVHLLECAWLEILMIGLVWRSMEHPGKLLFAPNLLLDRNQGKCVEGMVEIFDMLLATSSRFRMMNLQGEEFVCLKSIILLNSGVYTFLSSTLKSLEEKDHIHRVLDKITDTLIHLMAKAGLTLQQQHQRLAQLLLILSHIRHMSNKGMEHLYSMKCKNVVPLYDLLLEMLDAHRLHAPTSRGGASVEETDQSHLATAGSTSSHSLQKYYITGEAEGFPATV
The target is the same in test [7]. The experiment in a line: qHTS assay to identify small molecule agonists of the estrogen receptor alpha (ER-alpha) signaling pathway using the BG1 cell line (AID 743079). Also: nearly all actives have a fitted effect of over 20% in size. Also: potency is read from the fitted curve at half-maximal effect. As to conditions: BG1Luc4E2 cells, ERE-luciferase agonist, 22 h; activation: at 70.3 µM (top of the series).
The nature of test [8]: qHTS assay to identify small molecule antagonists of the estrogen receptor alpha (ER-alpha) signaling pathway using the BG1 cell line (AID 743080; calls by dose curve;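 also: BG1 cells stimulated with 17beta-estradiol alongside compound; nearly all actives have a fitted effect of over 25% in size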; also: potency is read from the fitted curve at half-maximal effect). The method in brief:
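Luciferase inhibition measured with ONE-Glo after 30 min at RT in BG1Luc4E2 cells given test compounds and 17beta-estradiol for 21.5 h at 37 C; CellTiter-Fluor viability read in the same wells beforehand.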

Test [9] in a line: qHTS assay to identify small molecule antagonists of the estrogen receptor alpha (ER-alpha) signaling pathway using the BG1 cell line - cell viability counter screen (AID 743081).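 Also: compound given together with 17beta-estradiol as the ER stimulus; nearly all actives have a fitted effect of over 45% in size.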 Also: potency is read from the fitted curve at half-maximal effect.
The target in test [10] is Aromatase (Homo sapiens) (UniProt P11511). The experiment in a line: qHTS assay to identify aromatase inhibitors (AID 743083). Also: nearly all actives have a fitted effect of over 55% in size. Also: potency is read from the fitted curve at half-maximal effect.
Chain of Aromatase (Homo sapiens) (P11511 whole entry, looked up): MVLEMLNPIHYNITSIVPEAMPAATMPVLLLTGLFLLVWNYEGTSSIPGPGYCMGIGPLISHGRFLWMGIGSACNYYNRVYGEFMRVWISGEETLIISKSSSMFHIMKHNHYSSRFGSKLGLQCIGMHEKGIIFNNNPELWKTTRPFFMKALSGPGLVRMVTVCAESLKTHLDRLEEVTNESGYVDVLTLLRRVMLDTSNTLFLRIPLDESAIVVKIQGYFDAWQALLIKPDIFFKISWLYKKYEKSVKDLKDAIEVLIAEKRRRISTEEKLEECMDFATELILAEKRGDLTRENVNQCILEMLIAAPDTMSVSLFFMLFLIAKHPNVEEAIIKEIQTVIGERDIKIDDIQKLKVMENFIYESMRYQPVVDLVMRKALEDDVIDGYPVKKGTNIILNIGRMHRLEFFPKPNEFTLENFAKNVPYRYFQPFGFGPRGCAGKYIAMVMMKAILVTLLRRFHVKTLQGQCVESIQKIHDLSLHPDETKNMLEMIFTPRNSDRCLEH
Test [11] is described as follows: qHTS assay to identify aromatase inhibitors - cell viability counter screen (AID 743084).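 Also: cells stimulated with testosterone during compound exposure; nearly all actives have a fitted effect of over 55% in size.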 Also: potency is read from the fitted curve at half-maximal effect.
Test [12] addresses Aryl hydrocarbon receptor (Homo sapiens) (UniProt P35869). The experiment in a line: qHTS assay to identify small molecule that activate the aryl hydrocarbon receptor (AhR) signaling pathway (AID 743085).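 Also: HG2L7.5c1 human HepG2 liver cells with stably integrated DRE-driven firefly reporter; nearly all actives have a fitted effect of over 15% in size.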 Summed up: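 Luminescence read-out: ONE-Glo reagent, 30 min at room temperature, in HG2L7.5c1 HepG2 reporter cells treated 24 h at 37C. Viability was measured beforehand by CellTiter-Fluor fluorescence after 30 min at 37C.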

The nature of test [13]: qHTS assay to identify small molecule that activate the aryl hydrocarbon receptor (AhR) signaling pathway - cell viability counter screen (AID 743086). Also: nearly all actives have a fitted effect of over 45% in size. Also: potency is read from the fitted curve at half-maximal effect. Summed up: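 Cytotoxicity counter screen: CellTiter-Fluor signal (30 min, 37 C) in 4000 HepG2 cells/well carrying the DRE-luciferase reporter, following 24 h compound exposure at 37 C.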
The target of test [14] is Peroxisome proliferator-activated receptor gamma (Homo sapiens) (UniProt P37231). The experiment in a line: qHTS assay to identify small molecule agonists of the peroxisome proliferator-activated receptor gamma (PPARg) signaling pathway (AID 743094; active = well fitted activation curve with a large enough effect in the signal ratio in the repeat runs, not every such curve was filed as active; inconclusive = weak or mixed curves, or effect the other way; inactive = no such curve, though single readings can be large or run the other way; the % refers to the signal ratio). The method in brief: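 Compounds dissolved in DMSO were added to PPARg UAS-bla HEK293H cells for 17 h at 37C, and reporter expression was quantified by fluorescence intensity after 1 h with LiveBLAzer B/G FRET substrate.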
Chain of Peroxisome proliferator-activated receptor gamma (Homo sapiens) (P37231 whole entry, looked up): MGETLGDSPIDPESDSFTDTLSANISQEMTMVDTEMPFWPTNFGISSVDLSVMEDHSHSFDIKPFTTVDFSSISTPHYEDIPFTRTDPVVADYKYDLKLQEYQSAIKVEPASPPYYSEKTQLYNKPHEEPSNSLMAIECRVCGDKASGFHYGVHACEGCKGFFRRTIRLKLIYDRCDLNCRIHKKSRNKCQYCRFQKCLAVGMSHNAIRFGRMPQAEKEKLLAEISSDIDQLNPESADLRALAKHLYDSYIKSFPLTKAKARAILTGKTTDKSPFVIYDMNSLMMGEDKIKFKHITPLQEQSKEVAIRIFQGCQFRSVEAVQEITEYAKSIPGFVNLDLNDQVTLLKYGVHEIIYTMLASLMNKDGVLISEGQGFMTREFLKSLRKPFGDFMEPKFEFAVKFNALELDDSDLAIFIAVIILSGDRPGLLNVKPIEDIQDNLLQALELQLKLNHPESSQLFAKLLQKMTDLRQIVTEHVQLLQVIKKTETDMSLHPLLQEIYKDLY

The nature of test [15]: qHTS assay for small molecule agonists of the antioxidant response element (ARE) signaling pathway (AID 743202; active = well fitted activation curve with a large enough effect in the signal ratio in the repeat runs, not every such curve was filed as active; inconclusive = weak or mixed curves, or effect the other way; inactive = no such curve, though single readings can be large or run the other way; the % refers to the signal ratio; also: potency is read from the fitted curve at half-maximal effect). The method in brief: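 Quantitative high-throughput format in HepG2 cells bearing an integrated ARE-beta-lactamase reporter. Compound exposure lasted 16 h at 37 C, and fluorescence was read 2 h after adding LiveBLAzer B/G substrate at room temperature.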
Test [16] in a line: qHTS assay for small molecule agonists of the antioxidant response element (ARE) signaling pathway - cell viability counter screen (AID 743203; calls by dose curve; also: nearly all actives have a fitted effect of over 55% in size; also: potency is read from the fitted curve at half-maximal effect). Summed up: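 Following 16 hrs of compound treatment at 37C, HepG2 cells with an ARE-controlled beta-lactamase gene were lysed with CellTiter-Glo. Luminescence was read after 30 min at room temperature.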
Test [17] in a line: qHTS assay for small molecule activators of the heat shock response signaling pathway - cell viability counter screen (AID 743209). Also: nearly all actives have a fitted effect of over 50% in size. Also: potency is read from the fitted curve at half-maximal effect. The method in brief:
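Readout: CellTiter-Glo luminescence, 30 min at room temperature. System: HSE-bla HeLa cells, 1500/well, plated overnight. Treatment: compounds in DMSO, 5 h at 37 C.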

Test [18] is described as follows: qHTS assay to identify small molecule antagonists of the peroxisome proliferator-activated receptor gamma (PPARg) signaling pathway - cell viability counter screen (AID 743194). Also: nearly all actives have a fitted effect of over 55% in size. Also: potency is read from the fitted curve at half-maximal effect. As to conditions: Potency: co-treated with 50 nM rosiglitazone unless noted. Summed up: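 Viability was measured as CellTiter-Glo luminescence in GeneBLAzer PPARg UAS-bla HEK293H cells. These cells had been exposed 17 h at 37 C to compounds together with rosiglitazone at 50 nM final, with the beta-lactamase readout taken in the same wells.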

In test [19] the target is Peroxisome proliferator-activated receptor gamma (Homo sapiens) (UniProt P37231). The experiment in a line: qHTS assay to identify small molecule antagonists of the peroxisome proliferator-activated receptor gamma (PPARg) signaling pathway (AID 743191; calls by dose curve; also: nearly all actives have a fitted effect of over 30% in size). The method in brief: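 Beta-lactamase reporter under UAS control in HEK293H PPARg-bla cells; compound treatment 17 h at 37C. Read-out: fluorescence intensity after 1 h room-temperature incubation with LiveBLAzer B/G FRET substrate.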

Test [20] can be described thus: qHTS assay for small molecule activators of the heat shock response signaling pathway (AID 743210; active = well fitted activation curve with a large enough effect in the signal ratio in the repeat runs, with a control signal flat, not every such curve was filed as active; inconclusive = weak or mixed curves; the % refers to the signal ratio;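 also: HeLa cells with beta-lactamase reporter driven by heat shock elements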). The method in brief: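 HeLa HSE-bla cells, overnight plating; cpd in DMSO 5 h, 37 C; LiveBLAzer B/G FRET substrate 2.5 h RT; fluorescence intensity read.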

Structures are written as SMILES. “And” between values parts separate entries of the source, which are not always exact repeats. Identical values can stand only once. More than one record can exist for a structure, and the calls need not agree. The source made the active and inactive calls. Unless noted, calls follow the shape of the dose curve; as a rule, active = well fitted curve in the direction sought with a large enough effect in the repeat runs; inconclusive = weak or mixed curves; inactive = no such curve, though single readings can be large; an effect the other way counts as inactive or inconclusive.

Chain of Aryl hydrocarbon receptor (Homo sapiens) (P35869 whole entry, looked up): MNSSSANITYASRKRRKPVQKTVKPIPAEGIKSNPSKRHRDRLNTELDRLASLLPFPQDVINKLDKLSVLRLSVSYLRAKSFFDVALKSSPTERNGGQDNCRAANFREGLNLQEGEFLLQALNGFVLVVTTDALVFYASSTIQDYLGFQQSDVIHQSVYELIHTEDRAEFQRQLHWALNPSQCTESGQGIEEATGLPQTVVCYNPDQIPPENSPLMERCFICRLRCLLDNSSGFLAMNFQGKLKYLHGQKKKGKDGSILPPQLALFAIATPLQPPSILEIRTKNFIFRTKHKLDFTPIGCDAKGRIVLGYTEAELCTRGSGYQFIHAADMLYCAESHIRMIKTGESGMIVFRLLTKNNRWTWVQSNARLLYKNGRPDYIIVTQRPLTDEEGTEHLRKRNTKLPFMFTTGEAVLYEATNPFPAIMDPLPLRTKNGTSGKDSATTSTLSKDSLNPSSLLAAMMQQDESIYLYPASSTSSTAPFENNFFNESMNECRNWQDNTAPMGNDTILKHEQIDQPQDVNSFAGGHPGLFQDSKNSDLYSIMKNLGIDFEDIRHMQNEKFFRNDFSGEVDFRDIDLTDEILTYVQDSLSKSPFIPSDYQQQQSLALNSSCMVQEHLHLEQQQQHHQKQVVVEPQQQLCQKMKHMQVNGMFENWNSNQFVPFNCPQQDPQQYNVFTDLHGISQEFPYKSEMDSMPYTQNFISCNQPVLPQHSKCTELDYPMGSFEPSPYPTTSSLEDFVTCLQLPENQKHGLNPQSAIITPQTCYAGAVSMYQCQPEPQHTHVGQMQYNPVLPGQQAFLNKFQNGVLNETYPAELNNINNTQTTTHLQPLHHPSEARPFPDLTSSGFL

Regarding `CN1[C@@H]2CC[C@H]1CC(O)C2` (stereo partly drawn), the Potency entry in test [1], in [2], in test [3], in test [4], in test [5] and in [6] was “inactive” throughout. In addition, the Potency entry in test [7], in [8], in test [9], in test [10], in test [11] and in test [12] was “inactive” in each case. Moreover, the Potency result in test [13], in test [14], in test [15], in test [16] and in [17] was “inactive” in each case.

With `C[C@]12C/C(=C/O)C(=O)C[C@@H]1CC[C@@H]1[C@@H]2CC[C@@]2(C)[C@H]1CC[C@]2(C)O`, the Potency entry in test [1] is “inactive and 61.7 µM (active)”; in test [2], 29.8 µM (active) and 55 µM (active); in test [6], 674 nM [inconclusive] (active) and 783 nM [inconclusive] (active); in test [7] it was 211 nM (active) and 97.8 nM (active); in [15], 5.96 µM (active). For the same compound, the Potency result in test [3], in [4], in [5], in test [8], in test [9] and in [10] was “inactive” throughout. Further, the Potency result in test [11], in [12], in test [13], in [18], in test [16] and in test [17] was “inactive” each time.

For the compound `CCC1(CC)C(=O)N=C(O)NC1=O`, the Potency entry in test [1], in [2], in [3], in test [4], in [5] and in test [6] was “inactive” throughout. The Potency result in test [7], in [8], in [9], in test [10], in test [11] and in [12] was “inactive” throughout. In addition, the Potency result in test [13], in [19], in test [18], in test [16] and in [17] was “inactive” throughout.

Consider `Nc1nc(N)nc(Cl)n1`, for which the Potency result in test [1], in [2], in test [3], in [4], in test [5] and in test [6] was “inactive” each time. Further, the Potency entry in [7], in test [8], in test [9], in [10], in test [11] and in test [12] was “inactive” each time. For the same compound, the Potency entry in [13], in test [18], in test [15], in test [16], in [17] and in test [20] was “inactive” throughout.

Consider `CCCCCCCCCCCCCCn1cc[n+](C)c1`, for which the Potency in [1] was 2.74 µM (active) and 15.2 µM (active); in [2], 1.09 µM (active) and 3.81 µM (active); in test [4], 7.78 µM [inconclusive] (active) and 1.22 µM [inconclusive] (active) and inactive; in [5], 48.5 µM (active) and inactive; in [8] it was 1.37 µM (active) and 4.8 µM (active) and inactive; in [9] it was 30.7 µM (active) and 24.1 µM (active). Besides, the Potency in [10] was 2.44 µM (active) and 5.39 µM (active) and inactive; in test [11], 8.65 µM (active) and 38.1 µM (active); in test [13], 34.4 µM (active); in test [18] it was 9.79 µM [setting not given] (active) and inactive; in test [16], 24.4 µM (active) and 30.3 µM (active) and inactive; in [17], 19.5 µM (active) and 21.6 µM (active) and inactive. The Potency result in test [3], in [6], in [7] and in [12] was “inactive” throughout.

On to `CCCCc1ccccc1`, for which the Potency result in test [1], in [2], in [3], in test [4], in [5] and in test [6] was “inactive” in each case. For the same compound, the Potency entry in test [7], in [8], in test [9], in [10], in test [11] and in [12] was “inactive” in each case. The Potency result in [13], in test [14], in [16] and in test [17] was “inactive” in each case.

Regarding `C=CCBr`, the Potency result in [1], in test [2], in test [3], in test [4], in [5] and in test [6] was “inactive” throughout. For the same compound, the Potency entry in [7], in test [8], in test [9], in [10], in [11] and in [13] was “inactive” each time. Further, the Potency entry in test [14], in [18], in test [15], in [16] and in test [17] was “inactive” each time.
